# Algae TAG accum – algal TAG accumulation induction; hit rate 0.84% among 44,000; calls only at 10 µM (by protocol); Chlamydomonas reinhardtii TAG, Nile Red fluorescence, 72 h; call rule not given here;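 also: hits raise Nile Red signal meaning more stored TAG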
# * = called active by the depositor; i = inactive; + = active, no number. This is one part of a sample in which hits are shown more often than they occur.
SMILES,Algae TAG accum
O=C(Nc1cccc(Cl)c1)c1ccc([N+](=O)[O-])cc1Cl,i
CC(=O)Nc1ccc(S(=O)(=O)Nc2cc([N+](=O)[O-])ccc2C)cc1,+
CC(=O)Nc1ccccc1NC(=O)c1ccc(C)c([N+](=O)[O-])c1,i
O=C(Nc1ccc(NS(=O)(=O)c2ccccc2)cc1)c1ccccc1,i
c1ccc(CN2CCC(NC3C4CC5CC(C4)CC3C5)CC2)cc1 (configuration not stated),i
CCS(=O)(=O)N1CCN(c2ccc([N+](=O)[O-])cc2Cl)CC1,i
COc1cccc(CN2CCCN(C)CC2)c1,i
CCOC(=O)N1CCN(CCC(=O)Nc2cc(C)ccc2OC)CC1,i
COc1cc2c(cc1OC)CN(Cc1cccc(Cl)c1Cl)CC2,i
COc1ccc(OC)c(CN2CCN(Cc3cc(OC)c(OC)c(OC)c3)CC2)c1,i
COc1ccc(Br)cc1C(=O)Nc1ccc(Cc2ccncc2)cc1,i
COc1ccc(C2=NN(CCc3ccccn3)C(=O)C2)cc1,i
Cc1cc(I)ccc1NC(=O)c1ccc(Cl)cc1,i
CN1CCN(C(=O)Nc2ccc(Cl)c(Cl)c2)CC1,i
CCN1CCN(Cc2ccc(-c3ccccc3[N+](=O)[O-])o2)CC1,i
O=C(NCc1ccco1)N(c1ccccc1)c1ccccc1,i
CC1Cc2cc(C(=O)NC3CCCCC3)ccc2O1 (configuration not stated),i
CCN(CC)c1cc(C)nc(N)n1,+
C=C(C)CN(CC)C(=O)C1CCN(Cc2ccc(Cl)cc2)CC1,+
C=CCc1cc(C)ccc1OCCOCCN1CCN(C)CC1,i
Cc1nc2sc(C(=O)c3ccc([N+](=O)[O-])cc3)c(N)c2c(C)c1C,i
COc1ccc(S(=O)(=O)Nc2cccc(OC)c2)cc1,i
N#CC1=C(N)OC2=C(C(=O)CCC2)C1c1ccccc1Cl (configuration not stated),i
COc1ccc(NC2CCCCC2NS(=O)(=O)c2ccccc2)cc1 (configuration not stated),i
COc1ccc2oc(-c3ccc(C)cc3)cc(=O)c2c1,i
SMILES,Algae TAG accum
Fc1ccccc1CSc1nnc(-c2ccncc2)n1-c1ccccc1,i
CCC(C)c1ccccc1OCCCCN1CCCC1 (configuration not stated),+
COc1ccc(NC(=O)CCCOc2ccccc2)c([N+](=O)[O-])c1,i
Cc1ccc(C)c(OCc2nc(-c3cccc([N+](=O)[O-])c3)no2)c1,i
COc1ccccc1NC(=NS(=O)(=O)Cc1ccccc1)Nc1nc(C)cc(C)n1,i
O=c1cc(Nc2cccc(Cl)c2)[nH]c(=O)[nH]1,i
CCCNC1=C(N(C(C)=O)c2cccc(F)c2)C(=O)c2ccccc2C1=O,i
Clc1ccc(OCCn2ccnc2)c(Cl)c1,i
Cc1cccc(C(=O)Nc2nc(C)cc(C)n2)c1,i
O=C(c1ccc([N+](=O)[O-])cc1)N1CCN(CC2CC3C=CC2C3)CC1 (configuration not stated),+
O=C(Nc1ccc(Cc2ccncc2)cc1)c1ccc([N+](=O)[O-])cc1Cl,+
CN1CCN(CCCOc2ccc(Br)cc2)CC1,+
Cc1cccc(N2C(=O)CC(Sc3nccc(C)n3)C2=O)c1 (configuration not stated),i
COc1cc([N+](=O)[O-])ccc1NC(=O)c1ccccc1F,i
COCC(=O)Nc1ccc2c(c1)OCO2,i
CCCC(=O)N1CCN(c2cc(N3CCN(C)CC3)c(F)cc2[N+](=O)[O-])CC1,i
O=C(Nc1ccccc1Cl)c1ccc([N+](=O)[O-])cc1Cl,i
O=[N+]([O-])c1ccc(CN2CCN(C3CCCCCC3)CC2)cc1,+
CC12c3ccccc3C(c3ccccc31)C1C(=O)N(CCO)C(=O)C12 (configuration not stated),i
COc1ccc(OCCCN2CCCCC2)cc1,+
COc1ccc(C(=O)NCCCc2ccccc2)cc1OC,i
CC(C)NC(=O)c1ccccc1NC(=O)c1ccc(Cl)cc1,+
OCCN1CCN(C2C3CC4CC(C3)CC2C4)CC1 (configuration not stated),+
CCC(C)(C)C(=O)Nc1ccc(Cl)cc1,i
OC1(c2ccccc2)CCN(Cc2ccccc2)C1 (configuration not stated),i
SMILES,Algae TAG accum
COc1ccccc1N1CCN(C(=O)Nc2ccccc2Cl)CC1,i
O=C(COc1ccccc1Cl)Nc1sc2c(c1C(=O)NCC1CCCO1)CCCC2 (configuration not stated),i
Cc1cc(Br)ccc1OCCN1CCOCC1,i
CCN(Cc1ccccc1)C(=O)C1CCN(CC2CC=CCC2)CC1 (configuration not stated),i
Cc1ccccc1C(=O)Nc1ccc([N+](=O)[O-])cc1,i
CCC1CCCCN1C(=O)c1ccc(Cl)cc1[N+](=O)[O-] (configuration not stated),+
COc1ccccc1Nc1nc(-c2ccc(OC)c(OC)c2)cs1,i
c1cc(CN2CCSCC2)ccn1,i
COc1ccc(CNC2CCCC2)cc1OC,i
Clc1cc(Br)ccc1OCCCN1CCOCC1,+
COc1ccc(S(=O)(=O)N2CCN(Cc3ccc([N+](=O)[O-])cc3)CC2)cc1,i
O=C(Nc1ccccc1I)c1ncn[nH]1,i
CC(C)=CCC/C(C)=C/CN1CCCN(C)CC1,i
CCN(CC(O)COc1ccc(Br)cc1)C1CCCCC1 (configuration not stated),+
COc1cc(C(=O)N2CCN(Cc3ccccc3F)CC2)cc(OC)c1OC,i
CCCOc1ccccc1/C=C(/C#N)c1nc2ccccc2[nH]1,i
Cc1c(NC(=O)C23CC4CC(CC(C4)C2)C3)c(=O)n(-c2ccccc2)n1C,i
O=C(Nc1ccccc1F)c1c(F)c(F)c(F)c(F)c1F,i
O=[N+]([O-])c1ccc(CN2CCCCCC2)cc1,i
Cc1ccc(CN2CCCC(CO)C2)cc1 (configuration not stated),+
c1coc(CNc2nc(-c3cccs3)cs2)c1,i
CCC(C)c1ccc(OCCCCN2CCN(C)CC2)cc1 (configuration not stated),i
COc1cccc(C(=O)Nc2cccc3nsnc23)c1,i
CN1CCN(Cc2ccc(-c3cccc([N+](=O)[O-])c3)o2)CC1,i
O=S(=O)(Nc1ccc(S(=O)(=O)Nc2ccccc2)cc1)c1ccc(Br)cc1,i
SMILES,Algae TAG accum
COCCOc1nc2ccccc2nc1C,i
O=[N+]([O-])c1cccc(CN2CCCCCC2)c1,i
C=CCc1cc(C)ccc1OCCCCN1CCOCC1,i
Fc1cccc(F)c1CN1CCN(C/C=C/c2ccccc2)CC1,i
C=C(C)CN(CC)C(=O)C1CCN(CC2CC=CCC2)CC1 (configuration not stated),+
O=C(Nc1ccc2nc(-c3ccccn3)c(-c3ccccn3)nc2c1)N1CCCC1,i
O=C(CSC1=NC(c2ccccc2)CC(=O)N1)NCc1ccccc1 (configuration not stated),i
CC(=O)c1ccc(OC(=O)Nc2ccc(Cl)c(Cl)c2)cc1,i
O=C(c1cc([N+](=O)[O-])ccc1N1CCCCC1)N1CCOCC1,i
COc1ccc(Cc2cnc(NC(=O)Cc3ccccc3)s2)cc1,i
Cc1ccc(-c2nnc(Nc3ccc4c(c3)OCO4)c3ccccc23)cc1S(=O)(=O)NCCO,i
Cc1cccc(CN2CCCC2CO)c1 (configuration not stated),i
COc1ccc(NC(=O)c2ccc(C(=O)c3ccccc3)cc2)cc1,i
CN1CCN(CCC(=O)Nc2ccccc2)CC1,i
CC(=O)Nc1ccc(S(=O)(=O)Nc2ccc(Oc3ccc(C)cc3)cc2)cc1,i
Cc1cc(Br)ccc1OCCCN1CCOCC1,i
COc1ccc2nc(SCC(=O)NCCc3ccccc3)[nH]c2c1,i
COc1cccc(CN2CCN(C(=O)c3cc(OC)c(OC)c(OC)c3)CC2)c1OC,+
CN1CCC(N(C)Cc2ccc([N+](=O)[O-])cc2)CC1,i

# From PubChem BioAssay
